This is a sample that favours compounds with a hit; in the whole collection about 3.8% have one here.
HepG2 tox – counter-screen for TGF-b inhibitors: cytotoxicity in HepG2 cells; Potency, µM (titrated, usually from 46.1 µM), for inactives: top-dose activity change, negative = cytotoxicity, most hits filed as cytotoxic; 410,000 tested, 0.76% active; AID 588856; HepG2 CAGA-GFP viability, ATP luminescence, 18 h
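HepG2 CAGA-GFP cells (1000/well, DMEM with 1% FBS) received compound, then TGF-beta at 500 pg/mL final, and were incubated 18 hours at 37 degrees C. Viability was read by CellTiter-Glo luminescence. Media-only wells were set as complete cell-killing and DMSO as no toxicity.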
ATXN viability – cell viability loss in ATXN counter-screen; 400,000 tested, 0.49% active; S2 cells (HEK-293 line with an ATXN2-luciferase reporter) viability, CellTiter-Fluor protease fluorescence, 24 h; Potency, µM (titrated, usually from 56.7 µM), usual class: cytotoxic; AID 651635; further: nearly all actives have a fitted effect of over 40% in size
HT1080 IDH1KD tx – toxicity to HT-1080 IDH1 knockdown cells (counter line) | HT-1080 IDH1 knockdown viability, ATP luminescence, 48 h | Potency, µM (top dose mostly 46.1 µM), for the others: at the highest dose activity, negative = toxicity, actives largely listed as cytotoxic | 360,000 tested, 2% active | AID 686971;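 further: 0% = DMSO wells and -100% = cell-free medium wells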
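Knockdown cells (IDH1KD HT-1080) received compounds 2 h after plating at 750 cells/well and were kept 48 h at 37 °C in 5% FBS RPMI. A CellTiter-Glo luminescence read gave % activity for curve fitting.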
ATXN2 expr inh – ATXN2 expression inhibition; Potency, µM (top dose mostly 57 µM), for inactives: at the top dose activity change, negative = inhibition, actives largely listed as inhibitors; AID 1745845; 360,000 tested, 0.72% active; HEK-293 ATXN2-luciferase reporter, luminescence, 24 h; further: on the % scale 0 is the no-effect control and ±100 the full control effect; nearly all actives have a fitted effect of over 55% in size
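qHTS (up to 57 uM final) was run with 24 h compound exposure of reporter cells at 37 °C. Each well was multiplexed: SteadyGlo luminescence measured ATXN2-luciferase expression after a fluorogenic Gly-Phe-AFC viability readout (25 uM final).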
HT1080-NT tox – kills 2HG-producing HT-1080-NT fibrosarcoma cells; Potency, µM (highest dose often 46.1 µM), without a hit: at the highest dose activity, negative = less viability, usual class: cytotoxic; HT-1080-NT fibrosarcoma viability, CellTiter-Glo ATP luminescence, 48 h; 360,000 tested, 1.6% active;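 further: NT is the 2HG producing partner of a matched IDH1 knockdown line; 0% = DMSO-treated cells and -100% = media-only wells without cells; nearly all actives have a fitted effect of over 55% in size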
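Viability by CellTiter-Glo luminescence after 48 h compound exposure at 37C of HT-1080-NT cells (750/well, RPMI, 5% FBS). % activity scaled between DMSO wells and medium-only wells, then curve-fitted and categorized by curve class.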
TGFb inhibitor – inhibitors of TGF-b signaling | 410,000 tested, 1.2% active | Potency, µM (titrated, usually from 46.1 µM), without a hit: at the top dose activity, negative = inhibition, actives largely listed as inhibitors | HepG2 CAGA-GFP TGF-b/SMAD3 reporter, GFP fluorescence, 18 h; TGF-beta stimulated, 500 pg/mL final; further: on the % scale 0 is the no-effect control and ±100 the full control effect; nearly all actives have a fitted effect of over 65% in size
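Inhibition of TGF-beta-driven CAGA-GFP reporter expression in HEPG2 cells is measured by cellular GFP fluorescence after 18 h stimulation with 500 pg/mL recombinant TGF-beta in 1% FBS medium at 37 degrees C.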
Numbers without * were called inactive; i = inactive; u = inconclusive; x = no result given; [ ] = remark or other dose. The call rests on the fitted dose curve; in most records, active means well fitted curve in the direction sought with a large enough effect; inconclusive means small, poorly fitted or top-dose-only effect, or another doubt; inactive means no such curve, though single readings can be large; an effect the other way counts as inactive or inconclusive. Potency means the concentration at half of the fitted maximal effect.

SMILES | HepG2 tox | ATXN viability | HT1080 IDH1KD tx | ATXN2 expr inh | HT1080-NT tox | TGFb inhibitor
CCCCC(=O)Nc1c(C(=O)N2CCN(c3ccccc3F)CC2)oc2ccccc12 | -24.7% | x | x | x | x | u
Cc1ccccc1C(=O)Nc1cc(-c2ccc(Cl)cc2)nn1-c1ccccc1 | -1.4% | u | x | 0.7% | x | -2.2%
C=C1C(=O)O[C@H]2C[C@@H](C)[C@@H]3C=CC(=O)[C@@]3(C)C[C@H]12 | 7.94µM* | u | 8.2µM* | 6.31µM* | u | 4.47µM*
C=CCn1c(O)c(C(CC)=NCc2ccc3c(c2)OCO3)c(=O)[nH]c1=O | -40.1% | i | -19.7% | 8.6% | -23.5% | -26.4%
Brc1ccc(-[n+]2c(-c3ccccc3)cc(-c3ccccc3)cc2-c2ccccc2)cc1 | -38.8% | u | 13µM* | u | 16.4µM* | u
COc1cccc(NC(=O)C2CCN(c3nnc(C)c4c(C)n(-c5ccccc5)nc34)CC2)c1 | -37.6% | u | x | u | x | u
COc1cc2nc(N(C)C)c(CNCCc3c[nH]c4ccccc34)cc2c(OC)c1OC | x | i | x | x | x | x
O=C1NC(=O)C(=Cc2ccc(-c3ccc(Cl)cc3)o2)C(=O)N1 | -28.5% | 28.2µM* | 6.7% | u | 1.3% | u
C=CCC1(C(C)CC)C(=O)NC(=O)NC1=O (stereo not given) | x | i | x | 2.6% | x | x
NC(N)=N/N=C/c1ccc(N(c2ccccc2)c2ccccc2)cc1 | 7.94µM* | x | u | x | u | 12.6µM*
O=C1NC(=O)C(=Cc2ccc(-c3ccc(S(=O)(=O)N4CCOCC4)cc3)o2)C(=O)N1 | -10.1% | i | 12.9% | 2.2% | 14.9% | -6.4%
NC(Cc1ccc(Cl)cc1)c1csc(Nc2ncccn2)n1 (stereo not given) | -43.1% | u | 5.8µM* | u | 18.4µM* | u
Cc1ccc([C@@H]2CC(=O)[C@@H]3CN(S(=O)(=O)c4ccccc4C)[C@H](c4ccc(Cl)cc4)C[C@@H]3N2S(=O)(=O)c2ccc(C)cc2)cc1 | -2.4% | u | -0.9% | -8.4% | 2.5% | -1.1%
O=C1NC(=O)C(=Cc2ccc(Sc3ccccc3)o2)C(=O)N1 | -185.3% | u | 13µM* | u | 18.4µM* | -49.3%
C=C1C(=O)OC2CC(C)C3C=CC(=O)C3(C)C(O)C12 (stereo not given) | -117.9% | u | 0.82µM* | u | 1.84µM* | 3.16µM*
C=C1C(=O)O[C@@H]2C[C@@H](C)[C@@H]3C=CC(=O)[C@@]3(C)[C@@H](OC(=O)CC(=O)O[C@H]3[C@@H]4C(=C)C(=O)O[C@@H]4C[C@@H](C)[C@@H]4C=CC(=O)[C@]43C)[C@H]12 | 0.562µM* | x | 0.231µM* | 0.316µM* | u | 0.251µM*
CCn1cc2nc(SCc3cccc(C(F)(F)F)c3)n(Cc3ccc(OC)cc3)c(=O)c2n1 | -27.5% | i | x | -25.7% | x | u
C=C1C(=O)O[C@@H]2C[C@@H](C)[C@@H]3C4OC4C(=O)[C@@]3(C)[C@@H](O)[C@H]12 (stereo not given in full) | -87.8% | 3.55µM* | 9.2µM* | 3.16µM* | 14.6µM* | 2.82µM*
C=C1C(=O)O[C@H]2[C@H]1[C@H](OC(=O)CC(=O)O[C@@H]1C[C@@H](C)[C@@H]3C=CC(=O)[C@@]3(C)[C@H]3OC(=O)C(=C)[C@H]13)C[C@@H](C)[C@H]1C=CC(=O)[C@]12C | -65.1% | u | u | u | u | u
O=C(NCCN1CCC2(CC1)C(=O)NCN2c1cccc(F)c1)c1ccc2ccccc2c1 | x | 31.6µM* | 20.6µM* | 12.6µM* | 14.6µM* | x
C=CCn1c(O)c(C(CC)=NCc2cc(OC)cc(OC)c2)c(=O)[nH]c1=O | -58.3% | i | 23.1µM* | -7.7% | 23.1µM* | -14.6%
CCN(CC)c1ccc(CNCCc2ccccc2F)cc1 | -20.7% | u | 18.4µM* | -24.4% | 16.4µM* | -10.5%
Nc1ccc(CC(N)c2csc(Nc3ncccn3)n2)cc1 (stereo not given) | -4.2% | i | -29.7% | -23.8% | -14.4% | -4.7%
COc1ccc(-c2cc(-c3ccccc3)[n+](C)c(-c3ccccc3)c2)cc1 | -12.8% | i | 14.6µM* | 8.91µM* | u | u
COc1ccc(-[n+]2c(-c3ccccc3)cc(-c3ccc(C)cc3)cc2-c2ccccc2)cc1 | -33.4% | u | 2.59µM* | u | 4.61µM* | 7.08µM*
SMILES | HepG2 tox | ATXN viability | HT1080 IDH1KD tx | ATXN2 expr inh | HT1080-NT tox | TGFb inhibitor
COc1ccc(/C=N\N=C(N)N)cc1 | -26.3% | u | 0.4% | -26.8% | -2.1% | 4.4%
NC(Cc1ccc(F)cc1)c1csc(Nc2ncccn2)n1 (stereo not given) | -22.8% | i | 6.51µM* | u | 5.8µM* | u
CN(C)CC(C(=O)Cc1ccccc1)c1ccccc1 (stereo not given) | -101.9% | x | 8.2µM* | u | 16.4µM* | u
NC(Cc1ccc(C(F)(F)F)cc1)c1csc(Nc2nncc3ccccc23)n1 (stereo not given) | -78.9% | u | u | u | u | u
C[C@H]1CC[C@@H]2[C@@H](C)[C@H]3[C@H](C[C@H]4[C@@H]5CC=C6C[C@@H](O[C@@H]7O[C@H](CO)[C@H](O)[C@H](O[C@@H]8O[C@H](CO)[C@@H](O)[C@H](O)[C@H]8O)[C@H]7O[C@@H]7O[C@@H](C)[C@H](O)[C@@H](O)[C@H]7O)CC[C@]6(C)[C@H]5CC[C@]34C)N2C1 | 12.6µM* | x | -11.4% | u | 2.9% | u
CCCOC(=O)c1ccc(-[n+]2c(-c3ccccc3)cc(-c3ccccc3)cc2-c2ccccc2)cc1 | -40.7% | u | 11.6µM* | -34.6% | 20.6µM* | u
CN1C(=O)C(=Cc2ccc(Sc3ccccc3)o2)C(=O)N(C)C1=O | -27.3% | i | -4.4% | 0.9% | 8.3% | 0.0%
C[C@@H]1CC2C3CC=C4C[C@@H](O)CC[C@]4(C)C3CC[C@]2(C)[C@H]1O (stereo not given in full) | -4.9% | i | 0.5% | 8.1% | 2.3% | 0.2%
O=C(O)c1ccc(-[n+]2c(-c3ccccc3)cc(-c3ccccc3)cc2-c2ccccc2)cc1 | 21.0% | i | 15.6% | 0.2% | 6.2% | 24.0%
Cc1ccc(-c2cc(-c3ccccc3)cc(-c3ccccc3)[n+]2-c2ccc(C(=O)O)cc2)cc1 | -3.0% | i | 9.5% | 4.7% | 13.6% | 17.9%
CCCSP(=O)(OCC)SCCC | x | i | x | -3.0%[116 µM] | x | x

Assay outcomes from PubChem BioAssay.
